This note sets out measurements from PubChem BioAssay.

For orientation: viability means a read-out of living cells in per cent, often relative to untreated cells.

SMILES strings stand for the structures. Active and inactive are the calls of the source.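 Rule for the calls, unless noted: active = normalized viability below 100% at a tested concentration; inactive = the rest.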

Assay [1] is described as follows: Wnt pathway potentiators raising nuclear beta-catenin – imaging, WNT3A-conditioned medium, mouse C2C12, NPC library, primary screen (AID 1117326; in the data active = nuclear beta-catenin stimulation mostly above about 4.2%, no sharp cut-off; inactive = mostly below about 10%). To be noted: stronger effect = higher value.
The nature of assay [2]: stimulators of insulin release from INS-1E, primary screen, cell-based, 5 mM glucose, NPC library (AID 1117329;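 active = compound raises insulin release from rat beta cells at 5 mM glucose, no numeric limit stated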). To be noted: rat INS-1E insulin secretion, at 10 µM, stronger effect = higher value.
Assay [3] is described as follows: growth inhibition of GSK3B-pretreated HCT116 cells – cell-based, CellTiter-Glo, 0.2 to 20 µM (AID 1117336;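 active = compounds lowering colon cancer cell viability after pretreatment blocking the GSK3B kinase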). Particulars: HCT116 viability after GSK3B inhibitor, at 20 µM, stronger effect = higher value. On the technique in general: Cellular ATP, detected with luciferase, serves as a proxy for viable cell number.
The nature of assay [4]: inhibition of endothelial tube formation, primary screen, imaging, VEGF stimulated, CD31 staining, tube area, NPC library (AID 1117340;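 active = compound that reduces growth-factor-driven endothelial tube area in a mixed cell culture, no cutoff stated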). To be noted: VEGF-stimulated ADSC/ECFC co-culture, at 10 µM, stronger effect = higher value.
A short description of assay [5]: GLP1 release stimulators, primary, NCI-H716, NPC library (AID 1117341;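 active = compound raises GLP1 secretion from the human gut endocrine cells, with no numeric limit stated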). Particulars: NCI-H716 cells, at 10 µM, stronger effect = higher value.
Assay [6] is described as follows: HCT116 colon cancer cell growth inhibition, primary screen, CellTiter-Glo luminescence, NPC library (AID 1117342;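 active = compounds that lower survival of HCT116 colon cancer cells in the luminescence readout, no numeric limit stated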). To be noted: at 20 µM (top of the series).
Assay [7] can be described thus: reduced SW480 viability measured with CellTiter-Glo, NPC library, primary (AID 1117343;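 active = compounds that lower viability of the colon cancer cells in the luminescence readout, with no numeric limit stated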). To be noted: CellTiter-Glo luminescence; at 20 µM (top of the series) unless noted.
Assay [8] in a line: NPC library primary testing for decreased DLD-1 cell viability via CellTiter-Glo (AID 1117346;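 active = compounds that lower survival of DLD-1 colon cancer cells in the luminescence readout, no cutoff given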). To be noted: DLD-1 viability, CellTiter-Glo luminescence; at 20 µM (top of the series).
Assay [9] has as its target NAD(+) hydrolase SARM1 (Homo sapiens) (UniProt Q6SZW1). The assay is described as follows: blocking NAD cleavage by SARM1 SAM-TIR – cell lysate, NAD-Glo luminescence (AID 1508614;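 active = compound whose remaining NAD level is above about 45 nM, limit read from the data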;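 note: higher remaining NAD means stronger inhibition of SARM1 NADase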). Particulars: SAM-TIR HEK293T lysate NADase, at 1 µM, stronger effect = higher value.
Assay [10] can be described thus: MELAS cybrid and Rieske KO viability enhancers – cell-based, MELAS cybrids, Rieske KO mouse fibroblasts, CellTiter-Glo, primary screen (AID 1508586;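 active = mean z-score across replicates of 1.96 or higher in either the MELAS or the Rieske mutant cell line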;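 note: z relative to plate mean and SD of compound and empty wells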). Particulars: low glucose.
The nature of assay [11]: drug combination growth inhibition, ovarian cancer – cell-based, oncology-focused library, rucaparib conditional, profiling panel (AID 1508598). To be noted: patient-derived ovarian cancer cells, CellTiter-Glo viability, 144 h, stronger effect = lower value.
The mark [12] stands for this setting: MELAS cybrid survival, CellTiter-Glo 48 h, stronger effect = higher value.
Where [13] appears, read: Rieske KO mouse fibroblast survival, CellTiter-Glo 72 h.

Sequence of NAD(+) hydrolase SARM1 (Homo sapiens) (Q6SZW1 whole entry, looked up): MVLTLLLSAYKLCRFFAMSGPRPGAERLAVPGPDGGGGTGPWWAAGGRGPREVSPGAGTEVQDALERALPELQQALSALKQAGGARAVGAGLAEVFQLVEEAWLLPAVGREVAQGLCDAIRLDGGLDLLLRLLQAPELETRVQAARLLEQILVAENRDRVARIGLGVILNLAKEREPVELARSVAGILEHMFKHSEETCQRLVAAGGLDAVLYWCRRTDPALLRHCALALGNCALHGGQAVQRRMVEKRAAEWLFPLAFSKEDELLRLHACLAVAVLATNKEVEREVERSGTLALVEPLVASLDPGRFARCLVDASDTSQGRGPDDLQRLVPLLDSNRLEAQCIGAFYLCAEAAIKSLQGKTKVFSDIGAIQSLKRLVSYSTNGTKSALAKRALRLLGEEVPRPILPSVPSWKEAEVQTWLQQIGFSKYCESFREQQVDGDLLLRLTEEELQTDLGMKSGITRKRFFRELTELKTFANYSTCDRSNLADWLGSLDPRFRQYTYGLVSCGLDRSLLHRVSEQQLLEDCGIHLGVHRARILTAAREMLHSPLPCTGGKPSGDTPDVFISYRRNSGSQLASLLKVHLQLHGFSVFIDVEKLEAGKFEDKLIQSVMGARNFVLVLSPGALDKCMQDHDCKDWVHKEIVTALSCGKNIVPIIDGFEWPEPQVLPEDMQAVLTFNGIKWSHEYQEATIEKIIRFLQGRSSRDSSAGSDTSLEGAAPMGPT

Consider `CCNC(=O)/C=C/c1cccc(Br)c1`, for which the nuclear beta-catenin stimulation in assay [1] (at 10 µM) is 0.9% (inactive); in assay [1] (stimulation, at 2 µM) it was 0.6%. Besides, the insulin secretion stimulation in [2] is -2.3% (inactive). In addition, the viability decrease in assay [3] is -9.75% (inactive). In addition, the tube area decrease in assay [4] is -15.1% (inactive). For the same molecule, the GLP1 secretion stimulation in [5] was -0.7% (inactive). For the same molecule, the inhibition of viability in assay [6] is -8.7% (inactive). The viability decrease (inhibition) in assay [7] was 38% (inactive); in [8] it was 15.1% (inactive). For the same molecule, the remaining NAD in [9] was 10 nM (inactive).
As to `CC[C@H](C)[C@H](N)C(=O)O`, the nuclear beta-catenin stimulation in assay [1] (at 10 µM) was 2.1% (inactive); in [1] (stimulation, at 2 µM), 4.3%. For the same molecule, the insulin secretion stimulation in assay [2] was -0.7% (inactive). Further, in assay [3], the viability decrease was -17.5% (inactive). In addition, the tube area decrease in assay [4] was 27% (inactive). Besides, the GLP1 secretion stimulation in assay [5] was -0.4% (inactive). The inhibition of viability in assay [6] was -13.2% (inactive). The viability decrease (inhibition) in [7] was 0.9% (inactive); in assay [8], -7.9% (inactive). The remaining NAD in assay [9] was 10 nM (inactive).
On to `CCOCCn1c(N2CCCN(C)CC2)nc2ccccc21`, for which the nuclear beta-catenin stimulation is -1.8% (inactive) in assay [1] (at 10 µM) and 1% in assay [1] (stimulation, at 2 µM). In addition, in assay [2], the insulin secretion stimulation was 4.3% (inactive). The viability decrease in assay [3] was -10.6% (inactive). In assay [4], the tube area decrease is 3.4% (inactive). Moreover, in [5], the GLP1 secretion stimulation was -2.3% (inactive). Also, the inhibition of viability in assay [6] is 8.5% (inactive). Moreover, the viability decrease (inhibition) in assay [7] is 6% (inactive); in assay [8], -4.3% (inactive). The z-score in assay [10] (setting [12]) is 0.35 (inactive); in assay [10] (setting [13]) it was -0.184.
Regarding `OC[C@@H](O)[C@@H](O)[C@H](O)[C@H](O)CO`, the nuclear beta-catenin stimulation was 0.7% (inactive) in [1] (at 10 µM) and 0.6% in assay [1] (stimulation, at 2 µM). Moreover, in [2], the insulin secretion stimulation was -2% (inactive). In [3], the viability decrease was -4.45% (inactive). The tube area decrease in [4] was 4.3% (inactive). Also, the GLP1 secretion stimulation in assay [5] is 1.1% (inactive). For the same molecule, in assay [6], the inhibition of viability is -9.6% (inactive). Moreover, the values for the viability decrease (inhibition) in assay [7] and in assay [8] were 40.5% (inactive) and 8.25% (inactive), respectively. Also, the remaining NAD in [9] is 10 nM (inactive).
For the molecule `C[C@]1(Cn2ccnn2)[C@H](C(=O)O)N2C(=O)C[C@H]2S1(=O)=O`, the nuclear beta-catenin stimulation in [1] (at 10 µM) is -1.1% (inactive); in [1] (stimulation, at 2 µM), 0.1%. Moreover, in [2], the insulin secretion stimulation was 10.1% (inactive). In addition, the viability decrease in [3] was -2.3% (inactive). Further, in assay [4], the tube area decrease is -6% (inactive). The GLP1 secretion stimulation in assay [5] was 1.9% (inactive). In addition, in assay [6], the inhibition of viability is 3.3% (inactive). Further, the viability decrease (inhibition) in [7] is 17.8% (inactive); in assay [8] it was -1.5% (inactive). Moreover, the results for the z-score in assay [10] (setting [12]) and in [10] (setting [13]) were -0.126 (inactive) and -0.0503, respectively. Besides, in [9], the remaining NAD is 10 nM (inactive).
With `C[N+](C)(C)CC(O)CC(=O)[O-]` (stereo unspecified), the nuclear beta-catenin stimulation was 6.3% (inactive) in [1] (at 10 µM) and 2.6% in [1] (stimulation, at 2 µM). Moreover, the insulin secretion stimulation in [2] was 3.9% (inactive). Also, the viability decrease in [3] is 17.4% (inactive). For the same molecule, in [4], the tube area decrease is 0.3% (inactive). Also, the GLP1 secretion stimulation in assay [5] is -1.8% (inactive). In addition, the inhibition of viability in assay [6] is -0.3% (inactive). The viability decrease (inhibition) was -12.1% (inactive) in [7] and 1.7% (inactive) in [8]. Further, the remaining NAD in assay [9] is 10 nM (inactive).
For the molecule `CN1CC[C@H](c2c(O)cc(O)c3c(=O)cc(-c4ccccc4Cl)oc23)[C@H](O)C1`, the nuclear beta-catenin stimulation was 72.1% (active) in [1] (at 10 µM) and 76.1% in assay [1] (stimulation, at 2 µM). In addition, in assay [2], the insulin secretion stimulation is 2.75% (inactive). The viability decrease in assay [3] was 73.7% (active). Moreover, in [4], the tube area decrease was 110% (active). For the same molecule, the GLP1 secretion stimulation in assay [5] is 6.7% (inactive). For the same molecule, the inhibition of viability in assay [6] was 54.4% (active). In addition, the viability decrease (inhibition) in [7] was 62.3% (active); in assay [8] it was 78.5% (active). In addition, the viability in assay [11] (at 0.000305 µM, OCI-C5x cells, with rucaparib 10 µM, 100% = cells with rucaparib alone) was 109% (inactive); in assay [11] (at 0.000305 µM, OCI-C5x cells, without rucaparib), 112% (inactive); in [11] (at 0.000305 µM, OCI-P5x cells, with rucaparib 20 µM, 100% = cells with rucaparib alone), 56.8% (active); in [11] (at 0.000305 µM, OCI-P5x cells, without rucaparib), 15.2% (active); in assay [11] (at 0.00122 µM, OCI-C5x cells, with rucaparib 10 µM, 100% = cells with rucaparib alone) it was 93.2% (active); in assay [11] (at 0.00122 µM, OCI-C5x cells, without rucaparib), 107% (inactive). Moreover, the viability was 62% (active) in [11] (at 0.00122 µM, OCI-P5x cells, with rucaparib 20 µM, 100% = cells with rucaparib alone); 15.8% (active) in [11] (at 0.00122 µM, OCI-P5x cells, without rucaparib); 92.5% (active) in assay [11] (at 0.00488 µM, OCI-C5x cells, with rucaparib 10 µM, 100% = cells with rucaparib alone); 109% (inactive) in [11] (at 0.00488 µM, OCI-C5x cells, without rucaparib); 97.7% (active) in [11] (at 0.00488 µM, OCI-P5x cells, with rucaparib 20 µM, 100% = cells with rucaparib alone); 103% (inactive) in assay [11] (at 0.00488 µM, OCI-P5x cells, without rucaparib). The viability in assay [11] (at 0.0195 µM, OCI-C5x cells, with rucaparib 10 µM, 100% = cells with rucaparib alone) is 66% (active); in assay [11] (at 0.0195 µM, OCI-C5x cells, without rucaparib), 80% (active); in [11] (at 0.0195 µM, OCI-P5x cells, with rucaparib 20 µM, 100% = cells with rucaparib alone), 67.9% (active); in [11] (at 0.0195 µM, OCI-P5x cells, without rucaparib) it was 70.9% (active); in [11] (at 0.0781 µM, OCI-C5x cells, with rucaparib 10 µM, 100% = cells with rucaparib alone) it was 28.7% (active); in assay [11] (at 0.0781 µM, OCI-C5x cells, without rucaparib) it was 22.9% (active). The viability in [11] (at 0.0781 µM, OCI-P5x cells, with rucaparib 20 µM, 100% = cells with rucaparib alone) was 35.2% (active); in [11] (at 0.0781 µM, OCI-P5x cells, without rucaparib), 23.5% (active); in assay [11] (at 0.313 µM, OCI-C5x cells, with rucaparib 10 µM, 100% = cells with rucaparib alone), 12% (active); in assay [11] (at 0.313 µM, OCI-C5x cells, without rucaparib), 10.8% (active); in [11] (at 0.313 µM, OCI-P5x cells, with rucaparib 20 µM, 100% = cells with rucaparib alone) it was 21% (active); in assay [11] (at 0.313 µM, OCI-P5x cells, without rucaparib) it was 12.5% (active). Moreover, the viability in [11] (at 1.25 µM, OCI-C5x cells, with rucaparib 10 µM, 100% = cells with rucaparib alone) is 10.1% (active); in assay [11] (at 1.25 µM, OCI-C5x cells, without rucaparib), 10.5% (active); in [11] (at 1.25 µM, OCI-P5x cells, with rucaparib 20 µM, 100% = cells with rucaparib alone) it was 16.2% (active); in assay [11] (at 1.25 µM, OCI-P5x cells, without rucaparib), 13.2% (active); in [11] (at 5 µM, OCI-C5x cells, with rucaparib 10 µM, 100% = cells with rucaparib alone), 13.5% (active); in assay [11] (at 5 µM, OCI-C5x cells, without rucaparib) it was 11.4% (active). Moreover, the viability in assay [11] (at 5 µM, OCI-P5x cells, with rucaparib 20 µM, 100% = cells with rucaparib alone) was 14.2% (active); in [11] (at 5 µM, OCI-P5x cells, without rucaparib), 10.5% (active).
Turning to `CN(C)CCOC1=Cc2ccccc2Sc2ccc(Cl)cc21`, the nuclear beta-catenin stimulation in [1] (at 10 µM) is 31.6% (inactive); in [1] (stimulation, at 2 µM) it was -1%. Also, the insulin secretion stimulation in assay [2] was 14.5% (inactive). Further, the viability decrease in assay [3] is 99.3% (active). Further, the tube area decrease in [4] was 89.3% (active). Also, the GLP1 secretion stimulation in [5] is -2.6% (inactive). Moreover, in assay [6], the inhibition of viability was 99% (active). In addition, the viability decrease (inhibition) is 102% (active) in [7] and 97.6% (active) in assay [8]. In addition, the z-score was 0.153 (inactive) in assay [10] (setting [12]) and 0.114 in [10] (setting [13]).
Consider `Cc1cccn2c(=O)c(-c3nnn[nH]3)cnc12`, for which the nuclear beta-catenin stimulation in [1] (at 10 µM) is 3% (inactive); in assay [1] (stimulation, at 2 µM) it was 1.7%. Besides, the insulin secretion stimulation in [2] is -1.3% (inactive). Also, the viability decrease in [3] is 2.1% (inactive). Further, in assay [4], the tube area decrease is -6.7% (inactive). Also, in assay [5], the GLP1 secretion stimulation is 3.6% (inactive). Besides, in [6], the inhibition of viability is 13.5% (inactive). Also, the viability decrease (inhibition) in [7] was 8.4% (inactive); in assay [8], -1.9% (inactive). Also, the z-score was 0.721 (inactive) in assay [10] (setting [12]) and -0.0743 in assay [10] (setting [13]).
